Laboratory results reported in PubChem BioAssay AID1159580 (chemical genetic matrix, 2015).
Among all 5,500 compounds or so, about 2,000 (36%) were called active. Inconclusive results (about 18%) are left out. No stated cut-off is given here; in the data, active means normalized growth mostly below about 0.91 (no sharp cut-off); inconclusive means no clear call, values can overlap the other calls; inactive means mostly above about 0.92. Some of the results follow.

Assay: chemical genetic growth profiling, strain panel (AID 1159580);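 further: tested at 20 µM; growth read once vehicle control cultures reached saturation at 30 °C; 1 = growth at the plate median or of vehicle wells; lower values mean less growth of the strain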
Conditions: S. cerevisiae deletion strains, growth OD

Measured: normalized growth

C=C(C)C1(O)OC(=O)C=C1OC (stereo not given)
inactive: locus YBR021W, strain FUR4, active compounds read low 0.995 | locus YBR229C, strain ROT2, active compounds read low 0.944 | locus YCL029C, strain bik1, active compounds read low 0.977 | locus YDL035C, strain GPR1, active compounds read low 0.987 | locus YDL074C, strain BRE1, active compounds read low 1.01 | locus YDL101C, strain DUN1, active compounds read low 0.994 | locus YDL185W, strain tfp1, active compounds read low 0.968 | locus YDL192W, strain arf1, active compounds read low 0.984 | locus YDR101C, strain arx1, active compounds read low 1 | locus YDR150W, strain NUM1, active compounds read low 0.986 | locus YDR162C, strain NBP2, active compounds read low 0.961 | locus YDR318W, strain mcm21, active compounds read low 0.981 | locus YDR388W, active compounds read low 0.997 | locus YDR502C, strain sam2, active compounds read low 0.996 | locus YEL061C, strain CIN8, active compounds read low 0.989 | locus YER110C, active compounds read low 0.991 | locus YER155C, strain BEM2, active compounds read low 0.996 | locus YER167W, strain BCK2, active compounds read low 0.978 | locus YGL078C, strain dbp3, active compounds read low 0.991 | locus YGL086W, strain mad1, active compounds read low 1.03 | locus YGL248W, strain PDE1, active compounds read low 0.978 | locus YGR078C, strain PAC10, active compounds read low 1.03 | locus YGR135W, strain pre9, active compounds read low 0.983 | locus YGR252W, strain gcn5, active compounds read low 0.98 | locus YHR030C, strain SLT2, active compounds read low 0.981 | locus YHR079C, strain IRE1 (second series), active compounds read low 0.986 | locus YHR094C, strain hxt1, active compounds read low 0.983 | locus YHR129C, strain ARP1, active compounds read low 0.985 | locus YHR200W, strain rpn10, active compounds read low 0.994 | locus YIL066C, strain RNR3, active compounds read low 0.965 | locus YIL073C, strain SPO22, active compounds read low 0.978 | locus YIL125W, strain kgd1, active compounds read low 0.98 | locus YIR030C, strain dcg1, active compounds read low 0.986 | locus YJL095W, strain BCK1, active compounds read low 1.06 | locus YJL134W, strain LCB3, active compounds read low 0.981 | locus YJL168C, strain set2, active compounds read low 0.992 | locus YJL187C, strain SWE1 (second series), active compounds read low 1 | locus YJR043C, strain POL32, active compounds read low 0.948 | locus YJR075W, strain HOC1, active compounds read low 1.03 | locus YKL009W, strain mrt4, active compounds read low 1.01 | locus YKL068W, active compounds read low 0.965 | locus YKL085W, strain MDH1 (second series), active compounds read low 0.962 | locus YKL085W, strain MDH1, active compounds read low 0.962 | locus YKL190W, strain CNB1, active compounds read low 1 | locus YKR001C, strain vps1, active compounds read low 0.995 | locus YLR039C, strain RIC1, active compounds read low 0.963 | locus YLR058C, strain SHM2, active compounds read low 0.97 | locus YLR102C, strain apc9, active compounds read low 0.99 | locus YLR262C, strain YPT6, active compounds read low 0.918 | locus YLR268W, strain sec22, active compounds read low 1.04 | locus YLR330W, strain CHS5, active compounds read low 0.992 | locus YLR342W, strain FKS1 (second series), active compounds read low 0.985 | locus YLR371W, strain rom2, active compounds read low 0.97 | locus YLR418C, strain cdc73, active compounds read low 0.964 | locus YML016C, strain PPZ1, active compounds read low 0.978 | locus YML032C, strain rad52, active compounds read low 0.975 | locus YML124C, strain tub3, active compounds read low 0.984 | locus YMR078C, strain ctf18, active compounds read low 0.991 | locus YMR223W, strain ubp8, active compounds read low 0.992 | locus YMR263W, strain SAP30, active compounds read low 1.01 | locus YMR307W, strain GAS1, active compounds read low 0.947 | locus YNL067W, strain RPL9B, active compounds read low 1.03 | locus YNL128W, strain TEP1, active compounds read low 0.997 | locus YNL153C, strain GIM3, active compounds read low 1.02 | locus YNL233W, strain BNI4, active compounds read low 1.04 | locus YNL250W, strain rad50, active compounds read low 0.958 | locus YNL271C, strain bni1, active compounds read low 0.989 | locus YNL298W, strain CLA4, active compounds read low 1.02 | locus YNL307C, strain MCK1, active compounds read low 0.999 | locus YNL322C, strain KRE1, active compounds read low 0.98 | locus YNR052C, strain pop2, active compounds read low 1.01 | locus YOL006C, strain TOP1, active compounds read low 1.05 | locus YOL012C, strain htz1 1.2 | locus YOL147C, strain pex11, active compounds read low 0.991 | locus YOR061W, strain CKA2, active compounds read low 0.964 | locus YOR069W, strain VPS5, active compounds read low 0.985 | locus YOR136W, strain idh2, active compounds read low 1 | locus YOR144C, strain elg1, active compounds read low 0.981 | locus YOR184W, strain ser1, active compounds read low 0.973 | locus YOR316C, strain cot1, active compounds read low 0.994 | locus YPR119W, strain clb2, active compounds read low 0.987 | locus YPR141C, strain kar3, active compounds read low 0.977 | locus YPR163C, strain tif3, active compounds read low 0.99 | locus YPR167C, strain met16, active compounds read low 0.992 | strain wtn01, active compounds read low 1.02
